In PubChem BioAssay (NCI):
The panel holds about 79,000 compounds, 15% with a hit somewhere; the sample as a whole holds those more often. Activity calls are given as the source filed them. Cut-off read from the data, not from the text of the source: active = growth inhibition above about 70%; inactive = the rest.

Key:
[1] = NCI Yeast Anticancer Drug Screen. Data for the rad52 strain (AID 147);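 note: 0% = growth of vehicle-treated control cultures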; conditions: S. cerevisiae rad52 mutant growth inhibition, stronger effect = higher value
Method in brief: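 Here a repair-compromised yeast strain receives each compound; its growth is then quantified and normalised to vehicle-only controls.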

[2] = NCI Yeast Anticancer Drug Screen. Data for the wt1 strain (AID 149);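 note: 0% = growth of vehicle-treated wt1 cultures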; conditions: S. cerevisiae wt1 strain (SPY 50644) growth inhibition, stronger effect = higher value
Method in brief: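 Using yeast strain wt1, compound-induced growth inhibition was determined against vehicle-treated cultures.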

[3] = NCI Yeast Anticancer Drug Screen. Data for the rad50EPP+ strain (AID 151);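 note: 0% = growth of vehicle-treated control cultures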; conditions: S. cerevisiae rad50 mutant strain, stronger effect = higher value
Method in brief: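 Read-out is yeast growth inhibition relative to vehicle; cells used were the rad50EPP+ strain.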

[4] = NCI Yeast Anticancer Drug Screen. Data for the mgt1 strain (AID 153); conditions: S. cerevisiae mgt1 mutant growth inhibition, stronger effect = higher value
Method in brief: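 Measured: inhibition of mgt1 yeast growth by compound, normalized to vehicle-treated cultures.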

[5] = NCI Yeast Anticancer Drug Screen. Data for the rad50 strain (AID 155);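 note: 0% = growth of vehicle-only cultures of the same strain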; conditions: S. cerevisiae rad50 strain growth inhibition, stronger effect = higher value
Method in brief: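 Relative growth inhibition (compound vs vehicle) was measured in yeast with a defined repair-gene alteration.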

[6] = NCI Yeast Anticancer Drug Screen. Data for the mec2-1 strain (AID 157); conditions: S. cerevisiae mec2-1 strain, stronger effect = higher value
Method in brief: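 Using mec2-1 yeast: add compound, measure growth, express inhibition versus vehicle-treated cultures.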

[7] = NCI Yeast Anticancer Drug Screen. Data for the rad14 strain (AID 159);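 note: 0% = growth of vehicle-treated control cultures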; conditions: S. cerevisiae rad14 strain growth inhibition, stronger effect = higher value
Method in brief: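 Screen for anticancer potential: a yeast strain altered in DNA damage repair is grown with compound, and reduced growth is quantified against vehicle controls.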

[8] = NCI Yeast Anticancer Drug Screen. Data for the sgs1 mgt1 strain (AID 161);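 note: 0% = growth of cultures given vehicle only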; conditions: S. cerevisiae sgs1 mgt1 strain, stronger effect = higher value
Method in brief: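 Percent growth inhibition was derived by comparing compound-exposed mutant yeast with vehicle-exposed cultures. The strain carries alterations in DNA damage repair.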

[9] = NCI Yeast Anticancer Drug Screen. Data for the CLN2oe strain (AID 163);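 note: 0% = growth of vehicle-only control cultures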; conditions: S. cerevisiae CLN2oe strain, stronger effect = higher value
Method in brief: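 Whole-cell yeast growth assay. A strain engineered for altered cell-cycle control received compound, and inhibition relative to vehicle-treated cultures was recorded.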

[10] = NCI Yeast Anticancer Drug Screen. Data for the cln2 rad14 strain (AID 165);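 note: 0% = growth equal to vehicle treated cultures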; conditions: S. cerevisiae cln2 rad14 strain, stronger effect = higher value
Method in brief: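 Yeast strain cln2 rad14, bearing defects in cell cycle control and DNA repair, serves as the test system; values reflect growth inhibition compared with vehicle.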

[11] = NCI Yeast Anticancer Drug Screen. Data for the bub3 strain (AID 167); conditions: S. cerevisiae bub3 mutant strain, stronger effect = higher value
Method in brief: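 Screening used yeast with an engineered genetic alteration affecting cell cycle control. Compound-exposed cultures were compared with vehicle cultures, and reduced growth was taken as inhibition.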

[12] = NCI Yeast Anticancer Drug Screen. Data for the mlh1 strain (AID 171);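 note: 0% = growth of vehicle-treated control cultures of the same strain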; conditions: S. cerevisiae mlh1 strain growth inhibition, stronger effect = higher value
Method in brief: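 A yeast strain with a defined genetic lesion serves as the test organism. Cultures receive compound or vehicle, and growth is measured.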

[13] = NCI Yeast Anticancer Drug Screen. Data for the sgs1 strain (AID 173);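 note: 0% = growth of vehicle-only control cultures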; conditions: S. cerevisiae sgs1 mutant, stronger effect = higher value
Method in brief: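 A genetically defined yeast mutant is incubated with the test compound, and its growth is compared to that of the same strain given vehicle.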

[14] = NCI Yeast Anticancer Drug Screen. Data for the mlh1 rad18 strain (AID 175); conditions: S. cerevisiae mlh1 rad18 strain growth inhibition, stronger effect = higher value
Method in brief: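 Steps: expose repair-defective yeast to compound; measure growth; express inhibition against vehicle-treated controls.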

[15] = NCI Yeast Anticancer Drug Screen. Data for the rad18 strain (AID 177); conditions: S. cerevisiae rad18 mutant growth inhibition, stronger effect = higher value
Method in brief: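 Measured value is growth inhibition of a yeast strain bearing a DNA repair alteration, referenced to vehicle-treated cells.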

[16] = at 5.0 µM (retest, dose inferred, filed as 0.5)
[17] = at 50.0 µM (retest, dose inferred, filed as 5.0)

Measured: growth inhibition

COc1ccc(/C=C2\NC(=S)N(/C=C3\C(=O)Oc4ccccc4C3=O)C2=O)cc1
inactive: [1]; at 1.2 µM -1% | [1]; at 3.7 µM -1% | [1]; at 11.0 µM 3% | [1]; at 33.0 µM 5% | [1]; at 100.0 µM 21% | [2]; at 1.2 µM 1% | [2]; at 3.7 µM 1% | [2]; at 11.0 µM 1% | [2]; at 33.0 µM 4% | [2]; at 100.0 µM 15% | [3]; at 1.2 µM -2% | [3]; at 3.7 µM -3% | [3]; at 11.0 µM -1% | [3]; at 33.0 µM -1% | [3]; at 100.0 µM -2% | [4]; at 1.2 µM -5% | [4]; at 3.7 µM -5% | [4]; at 11.0 µM -3% | [4]; at 33.0 µM -8% | [4]; at 100.0 µM 28% | [5]; at 1.2 µM -4% | [5]; at 3.7 µM 4% | [5]; [16] 3% | [5]; at 11.0 µM -17% | [5]; at 33.0 µM 5% | [5]; [17] 24% | [5]; at 100.0 µM 20% | [6]; at 1.2 µM 0% | [6]; at 3.7 µM 1% | [6]; [16] -1% | [6]; at 11.0 µM 3% | [6]; at 33.0 µM 15% | [6]; [17] 1% | [6]; at 50.0 µM 56.2% | [6]; at 100.0 µM 24% | [7]; at 1.2 µM 1% | [7]; at 3.7 µM 0% | [7]; at 11.0 µM 2% | [7]; at 33.0 µM 7% | [7]; at 100.0 µM 21% | [8]; [16] 0% | [8]; [17] 8% | [9]; at 1.2 µM -6% | [9]; at 3.7 µM -6% | [9]; at 11.0 µM -9% | [9]; at 33.0 µM 11% | [9]; at 100.0 µM 34% | [10]; [16] 41% | [10]; [17] 26% | [11]; at 1.2 µM -3% | [11]; at 3.7 µM -2% | [11]; [16] -5% | [11]; at 11.0 µM -2% | [11]; at 33.0 µM 4% | [11]; [17] 4% | [11]; at 100.0 µM 15% | [12]; at 1.2 µM -1% | [12]; at 3.7 µM 1% | [12]; at 11.0 µM 1% | [12]; at 33.0 µM 9% | [12]; at 100.0 µM 25% | [13]; at 1.2 µM 0% | [13]; at 3.7 µM 2% | [13]; at 11.0 µM 2% | [13]; at 33.0 µM 20% | [13]; at 100.0 µM 35% | [14]; [16] 4% | [14]; [17] 2% | [15]; at 1.2 µM -3% | [15]; at 3.7 µM -1% | [15]; at 11.0 µM 1% | [15]; at 33.0 µM 5% | [15]; at 100.0 µM 14%
active: [5]; at 50.0 µM 70.2% | [8]; at 50.0 µM 84.2% | [10]; at 50.0 µM 89.2% | [11]; at 50.0 µM 79.2% | [14]; at 50.0 µM 72.8%

CCOc1c(N=Nc2ccccc2OC)c(C)nn1C(=S)S
inactive: [1]; at 1.2 µM 0% | [1]; at 3.7 µM 3% | [1]; at 11.0 µM 11% | [1]; at 33.0 µM 39% | [2]; at 1.2 µM -1% | [2]; at 3.7 µM 1% | [2]; at 11.0 µM 4% | [2]; at 33.0 µM 17% | [2]; at 100.0 µM 52% | [3]; at 1.2 µM 2% | [3]; at 3.7 µM 14% | [3]; at 11.0 µM 26% | [3]; at 33.0 µM 54% | [4]; at 1.2 µM -2% | [4]; at 3.7 µM 1% | [4]; at 11.0 µM 3% | [4]; at 33.0 µM 18% | [5]; at 1.2 µM -1% | [5]; at 3.7 µM -1% | [5]; [16] -2% | [5]; at 11.0 µM 8% | [5]; at 33.0 µM 22% | [5]; [17] 36% | [5]; at 100.0 µM 65% | [6]; at 1.2 µM -1% | [6]; at 3.7 µM 0% | [6]; [16] -7% | [6]; at 11.0 µM 2% | [6]; at 33.0 µM 19% | [6]; [17] 4% | [6]; at 100.0 µM 60% | [7]; at 1.2 µM 4% | [7]; at 3.7 µM -1% | [7]; at 11.0 µM 4% | [7]; at 33.0 µM 4% | [8]; [16] 4% | [8]; [17] 49% | [9]; at 1.2 µM -6% | [9]; at 3.7 µM 0% | [9]; at 11.0 µM -3% | [9]; at 33.0 µM 7% | [9]; at 100.0 µM 59% | [10]; [16] -45% | [10]; [17] 4% | [11]; at 1.2 µM -7% | [11]; at 3.7 µM -1% | [11]; [16] -25% | [11]; at 11.0 µM 15% | [11]; at 33.0 µM 34% | [11]; [17] 50% | [11]; at 100.0 µM 67% | [13]; at 1.2 µM -1% | [13]; at 3.7 µM 3% | [13]; at 11.0 µM 14% | [13]; at 33.0 µM 45% | [14]; [16] -30% | [14]; [17] 56% | [15]; at 1.2 µM -11% | [15]; at 3.7 µM -3% | [15]; at 11.0 µM 4% | [15]; at 33.0 µM 32%
active: [1]; at 100.0 µM 79% | [3]; at 100.0 µM 79% | [4]; at 100.0 µM 74% | [5]; at 50.0 µM 98.5% | [6]; at 50.0 µM 97.8% | [7]; at 100.0 µM 78% | [8]; at 50.0 µM 97.7% | [10]; at 50.0 µM 98% | [11]; at 50.0 µM 98% | [13]; at 100.0 µM 86% | [14]; at 50.0 µM 98.3% | [15]; at 100.0 µM 70%
